The results in this text go back to PubChem BioAssay (NCI).

The panel holds about 83,000 compounds, 20% with a hit somewhere; the sample as a whole holds those more often.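 Negative percent growth values reflect cell death: -40 means 40% of the cells present at the start died, and -100 means all died.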 Unmarked numbers belong to inactive results. Active and inactive are the calls of the source. How the source made its calls: active means growth percent below 10; inactive means the rest.

The subject of this assay is MDA-MB-468 breast. Description: NCI-60 one-dose screen, 48 h (100 = growth as untreated, 0 = no growth, -100 = all killed). The conditions noted are these: 10 µM unless noted.
Regarding `CC(C)(C)c1ccc(O)c(C2CCCCC2)c1`, the growth was 111%.
Consider `COc1ccc2c(c1)OC(N)=C(C#N)C2c1cc(OC)c(OC)c(OC)c1` (centres undefined), for which the growth is -20.9% (active).
For `CC[C@H](C)C(=O)O[C@H]1CCC=C2C=C[C@H](C)C(CCC3C[C@@H](O)CC(=O)O3)[C@H]21` (some centres undefined) the value was 75.4%; for `COC1=CC(c2ccc[nH]2)=N/C1=C\c1[nH]c(C)c(C(=O)OC(C)C)c1C`, -74.1% (active); for `O=C(c1ccccc1)c1ccc(Oc2ccc([N+](=O)[O-])cc2[N+](=O)[O-])cc1`, 5.3% (active).
`Cc1cc(CCNC=O)c(C)c2c1sc1ccccc12`: the growth is 71.4%.
Next, `COc1ccc(NC(=O)c2ccc3c(c2)nc(-c2cc4ccccc4[nH]c2=O)n3-c2cc(C(C)(C)C)[nH]n2)cc1`: 95%; `COc1ccc(OC)c(-c2c(C#N)c(-c3ccco3)nc3c2c(-c2ccccc2)nn3-c2ccccc2)c1`: 98.4%.
On to `O=C(O)/C=C/C(=O)c1ccc(Cl)cc1`, for which the growth was 124%.
On to `C=CCOC(=O)C1=C(C)N(CC)C(=O)NC1c1c(Cl)n(C)c2ccccc12` (centres undefined), for which the growth was 107%.
On to `CCCCN=C(N)c1ccc(OCCSCCOc2ccc(C(N)=NCCCC)cc2)cc1`, for which the growth was 38.9%.
For the molecule `COc1ccccc1NC1=C(N2CCCCC2)C(=O)c2ccccc2C1=O`, the growth was 65.9%.
Next, `Nc1c(Br)cc2c(c1Br)Cc1cc([N+](=O)[O-])ccc1-2`: -54.8% (active); `Cc1ccc(-c2c3c(N)c4c(nc3nc3c2c(C)nn3-c2ccccc2)CCCC4)cc1`: 107%.
